# Compounds without any hit were thinned out: in the full panel of roughly 83,000, 20% have a hit.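 Step 1: grow cells in 96-well plates. Step 2: add test compound at a single concentration. Step 3: incubate 48 h. Step 4: record percent growth.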 A number with no mark means an inactive call. The source made the active and inactive calls. The calls were made as follows: active = growth percent below 10; inactive = the rest.
# Experiments:
# Assay in all cases: NCI-60 one-dose screen, 48 h (100 = growth as untreated, 0 = no growth, -100 = all killed)
# Conditions in all cases: 10 µM unless noted
# [1] = system: NCI-H23 lung
# [2] = system: NCI-H226 lung
# [3] = system: HOP-62 NSCLC
# [4] = system: NCI-H460 lung
# [5] = system: HOP-92 NSCLC
# [6] = system: NCI-H522 lung
# [7] = system: A549/ATCC NSCLC
# [8] = system: 786-0 renal
# [9] = system: COLO 205 colon
# [10] = system: DU-145 prostate
# [11] = system: MALME-3M melanoma
# [12] = system: MDA-MB-231 breast
# [13] = system: RXF 393 renal
# [14] = system: SF-268 CNS
# [15] = system: SF-295 CNS
# [16] = system: UACC-257 melanoma
# [17] = system: M14 melanoma
# [18] = system: K-562 leukemia
# [19] = system: SF-539 CNS
SMILES,growth [1] [%],growth [2],growth [3],growth [4] [%],growth [5],growth [6],growth [7],growth [8] [%],growth [9],growth [10],growth [11] [%],growth [12] [%],growth [13],growth [14] [%],growth [15],growth [16] [%],growth [17],growth [18],growth [19]
NC(=Nc1ccccc1)N[N+](=O)[O-],93.7,90.1%,104%,105,118%,115%,107%,113,107%,111%,103,115,95.2%,102,113%,112,99.9%,,
COC1=CC(=O)O[C@@H](/C=C/c2ccc3c(c2)OCO3)C1,117,92.8%,112%,118,60.9%,98.3%,97%,112,125%,141%,119,107,,111,122%,120,109%,93.9%,107%
CC[C@H](C)[C@H](NC(=O)[C@H]1CCCCN1C)C(=O)N(C)[C@H](C[C@@H](OC(C)=O)c1nc(C(=O)N[C@@H](Cc2ccccc2)C[C@H](C)C(=O)OC)cs1)C(C)C,11.8,12.6%,20.6%,14.6,-0.123% (active),-19.8% (active),8.91% (active),11.8,-39.7% (active),1.75% (active),65.5,19.5,38.1%,31.2,2.06% (active),52.9,3.87% (active),4.21% (active),-11.3% (active)
COc1ccc(/C=C\c2cc(OC)c(OC)c(OC)c2)cc1OCC(=O)Nc1nc2ccc(F)cc2s1,34.4,42.4%,51%,23.9,57.7%,6.14% (active),31%,65,32.3%,30.2%,38.3,46.7,9.41% (active),49.2,,51,51.9%,38.1%,26.7%
Nc1ccc2c(c1)Cc1cc(Br)ccc1-2,90.5,95.4%,101%,104,78%,107%,100%,108,117%,109%,118,84,112%,88,107%,122,118%,92.2%,100%
O=C(N/N=C\c1ccc(N(CCCl)CCCl)cc1)c1cccc([N+](=O)[O-])c1,87.7,46.6%,-2.12% (active),69.1,92.4%,107%,90.4%,96.7,,85.9%,100,89.2,98.5%,76.7,88.4%,92.7,110%,,81%
CN1C(=O)C(=Cc2cn(CCCCCCn3c4ccccc4c(=O)c4ccccc43)c3ccccc23)C(=O)N(C)C1=O,79.9,-20.8% (active),89.1%,85.1,97.5%,94.9%,103%,97.4,102%,105%,103,103,115%,94.6,95%,104,94%,88.3%,86%
CCc1ccccc1[C@@H]1C[C@]2(C)CCO[C@@H]2OO1,104,102%,98.2%,107,92.7%,104%,96.8%,101,,105%,110,103,112%,98.3,101%,96.7,104%,,111%
O=C1C(Cl)=C(N2CCOCC2)C(=O)c2ccccc21,85.2,104%,105%,101,-75.2% (active),75.1%,101%,111,106%,114%,48.2,84.2,129%,87.6,92.9%,54.4,105%,-36.7% (active),117%
CC(=O)[C@H]1CC[C@H]2[C@@H]3CC[C@H]4C[C@H](N)CC[C@]4(C)[C@H]3CC[C@]12C,86.7,95.7%,77.1%,79.9,7.56% (active),77.3%,66.4%,60.7,49.3%,92.2%,82.9,72.7,66.8%,92,99.6%,55.2,68.3%,56%,84.6%
CCC(CC)CC1(C)CC2(C)CCOC2OO1 (stereo not given),102,99%,97.9%,108,96.2%,90.9%,98.9%,101,118%,107%,112,100,111%,110,101%,98,115%,,99.1%

# Reference: PubChem BioAssay (NCI)
